Assay outcomes deposited in PubChem BioAssay by NMMLSC.
Avidin fluor = compound fluoresces at 488/530 nm on avidin beads | fluorescence (KMESF) at 10 µM | compound fluorescence 488/530 nm, flow cytometry; hits give high values | 0.38% of 220,000 active | AID 1775; in the data active = fluorescence above about 47
RGS7-Gao reg = human RGS7-Galphao interaction regulation. P09471. Multiplexed bead flow cytometry, RGS7-Galphao binding; actives lie on both sides. binding response (% of control), % at 10 µM. 0.35% of 220,000 active. AID 1439; in the data active = binding response below about 49% or above about 150%; inconclusive = no clear call, values can overlap the other calls; inactive = in between;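 note: fluorescent Galphao held in activated GDP-AlF4 state binding bead-coupled RGS7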
Target sequence (P09471 whole entry, looked up): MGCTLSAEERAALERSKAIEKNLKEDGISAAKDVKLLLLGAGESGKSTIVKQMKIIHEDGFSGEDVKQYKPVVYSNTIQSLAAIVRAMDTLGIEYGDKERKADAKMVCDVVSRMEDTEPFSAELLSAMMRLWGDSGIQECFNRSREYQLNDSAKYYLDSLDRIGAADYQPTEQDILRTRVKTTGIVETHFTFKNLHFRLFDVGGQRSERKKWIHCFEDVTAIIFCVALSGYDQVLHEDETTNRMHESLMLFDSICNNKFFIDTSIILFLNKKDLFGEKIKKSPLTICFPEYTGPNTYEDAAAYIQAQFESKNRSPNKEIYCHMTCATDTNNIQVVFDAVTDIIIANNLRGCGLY
RGS4-Gao reg = modulates binding of RGS4 to human Galphao | binding response (% of control), % at 10 µM | 0.33% of 220,000 active | P09471 | Multiplexed bead flow cytometry; actives lie on both sides | AID 1415; in the data active = binding response below about 49% or above about 150%; inactive = in between;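 note: fluorescent Galphao activated with aluminum fluoride binding bead-coupled RGS4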
RGS8-Gao reg = modulates binding of RGS8 to human Galphao | P09471 | AID 1423 | 0.34% of 220,000 active | response (percent of control binding), % at 10 µM | multiplexed bead flow cytometry; actives lie on both sides; in the data active = response below about 60% or above about 140%; inactive = in between;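 note: Galphao activated as the GDP aluminium fluoride complex binding bead-coupled RGS8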
RGS16-Gao HTS = RGS16-Galphao interaction regulator (human); O15492+P09471; bead-based flow cytometry RGS16-Galphao binding, fluorescence; actives lie on both sides; binding response (% of control), % at 10 µM; 0.38% of 220,000 active; AID 1441;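 note: Galphao activated by GDP with aluminum fluoride before binding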
Target sequence (O15492 whole entry, looked up): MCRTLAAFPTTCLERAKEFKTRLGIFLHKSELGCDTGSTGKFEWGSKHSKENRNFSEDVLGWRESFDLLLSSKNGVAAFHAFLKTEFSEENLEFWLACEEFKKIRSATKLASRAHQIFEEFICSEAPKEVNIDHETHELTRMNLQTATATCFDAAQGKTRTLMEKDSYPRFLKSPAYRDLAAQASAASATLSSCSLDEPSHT
Target sequence (P09471 whole entry, looked up): as the sequence (P09471 whole entry, looked up) above
GSH bead fluor = compound fluoresces at 488/530 nm on GSH beads; AID 1776; fluorescence (KMESF) at 10 µM; GSH beads flow cytometry, compound fluorescence 488/530 nm; hits give high values; 0.25% of 190,000 active; in the data active = fluorescence above about 89;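 note: glutathione beads carrying GST-tagged Bcl family fusion proteins plus one bare bead set; values are compound well signal with DMSO vehicle wells as background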
RGS4-Gao HTS = RGS4-Galphao interaction regulator (human); shares compounds with RGS16-Gao HTS; multiplexed bead flow cytometry, RGS–Galpha-o binding; RGS4–Galpha-o binding response, % at 10 µM; 99% of 1,600 active; AID 1504;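 note: fluorescently labeled Galpha-o bound to GDP with aluminium fluoride binding biotinylated RGS beads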
Biotin-avidin = interferes with biotinylated probe binding to avidin beads. streptavidin beads, fluorescein-biotin binding, flow cytometry. AID 1783. shares compounds with RGS16-Gao HTS. 1,700 tested, under 10 active. inhibition, % at 10 µM;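 active = inhibition above 50%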;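 note: median green fluorescence of gated singlet beads compared with DMSO control wells; 0% = DMSO wells and 100% = complete loss of bead fluorescence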
RGS8-Gao confirm = confirmation of regulators of human RGS8-Galphao interaction; shares compounds with RGS16-Gao HTS; bead-based flow cytometry RGS8-Galphao binding, fluorescence; actives lie on both sides; binding response (% of control), % at 10 µM; 3% of 1,700 active; AID 1836; in the data active = binding response below about 72% or above about 130%; inactive = in between;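 note: Galphao activated as GDP AlF4 complex before binding bead RGS8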
RGS7-Gao confirm = confirmation of regulators of human RGS7-Galphao interaction; shares compounds with RGS16-Gao HTS; bead-based flow cytometry RGS7-Galphao binding; actives lie on both sides; response (percent of control binding), % at 10 µM; 7.8% of 1,700 active; AID 1837; in the data active = response below about 75% or above about 130%; inactive = in between;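 note: fluorescent Galphao activated with GDP and aluminum fluoride binding bead-coupled RGS7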
RGS16-Gao single = confirmation of regulators of human RGS16-Galphao interaction; response (% of control binding), % at 10 µM; 4% of 1,700 active; shares compounds with RGS16-Gao HTS; AID 1838; bead-based flow cytometry, RGS16-Galphao binding; actives lie on both sides; in the data active = response below about 74% or above about 130%; inactive = in between;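 note: Galphao activated as the GDP aluminium fluoride complex binding bead-coupled RGS16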
RGS4-Gao single = confirmation of regulators of human RGS4-Galphao interaction; shares compounds with RGS16-Gao HTS; RGS4-Galphao binding, multiplexed bead flow cytometry; actives lie on both sides; binding response (% of control), % at 10 µM; 4% of 1,700 active; AID 1840; in the data active = binding response below about 74% or above about 130%; inactive = in between
RGS19-Gao conf = RGS19-Galphao interaction regulation, single point confirmation; shares compounds with RGS16-Gao HTS; bead-based flow cytometry RGS19-Galphao binding; actives lie on both sides; response (percent of control binding), % at 10 µM; 5% of 1,700 active; AID 1841; in the data active = response below about 50% or above about 160%; inactive = in between;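 note: 100% = no compound control and 0% = blank background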
* = called active by the depositor; [ ] = dose if it differs, or a comment. This is a sample that favours compounds with a hit; in the whole collection about 1.2% have one here. Unless noted, the rule behind the calls is not given here.

How did COc1ccc(C2=NOC(C(=O)Nc3cccnc3Cl)C2)cc1 (stereo unspecified) do in these assays?
Avidin fluor: 8; RGS7-Gao reg: 99; RGS4-Gao reg: 100; RGS8-Gao reg: 104; RGS16-Gao HTS: 105; GSH bead fluor: 21

Results for CN(C)N1C(N)=C(C#N)C(c2cccs2)C2=C1CC(C)(C)CC2=O (stereo unspecified) ?
Avidin fluor: 13; RGS7-Gao reg: 98; RGS4-Gao reg: 100; RGS8-Gao reg: 102; RGS16-Gao HTS: 103; GSH bead fluor: 73

Results for Cc1cc(N2CCN(c3ccccc3)CC2)n2nnnc2n1 ?
Avidin fluor: 41; RGS7-Gao reg: 105; RGS4-Gao reg: 111; RGS8-Gao reg: 102; RGS16-Gao HTS: 111; GSH bead fluor: 13

Results for O=C(CN1C(=O)CC(c2ccccc2)=Nc2ccccc21)NCc1ccco1 ?
Avidin fluor: -2; RGS7-Gao reg: 1.6*; RGS4-Gao reg: 3.2*; RGS8-Gao reg: 4.7*; RGS16-Gao HTS: -0.5*; GSH bead fluor: 29; Biotin-avidin: -2; RGS8-Gao confirm: 102; RGS7-Gao confirm: 102; RGS16-Gao single: 102; RGS4-Gao single: 102; RGS19-Gao conf: 94

Results for Cc1cc(OCc2nc(-c3ccncc3)no2)cc(C)c1Cl ?
Avidin fluor: 7; RGS7-Gao reg: 94; RGS4-Gao reg: 96; RGS8-Gao reg: 85; RGS16-Gao HTS: 64; GSH bead fluor: 17

Results for CCOP(=O)(OCC)C(C)(C)NC(=O)c1cc([N+](=O)[O-])cc([N+](=O)[O-])c1 ?
GSH bead fluor: 50; Biotin-avidin: -1; RGS8-Gao confirm: 104; RGS7-Gao confirm: 105; RGS16-Gao single: 104; RGS4-Gao single: 103; RGS19-Gao conf: 92

What do the screens show for `c1ccc(-n2cnc3cc(NCc4ccco4)ccc32)cc1`?
Avidin fluor: 8; RGS7-Gao reg: 107; RGS4-Gao reg: 105; RGS8-Gao reg: 103; RGS16-Gao HTS: 100; GSH bead fluor: 22

How did COc1ccccc1NS(=O)(=O)c1cc(Cl)ccc1OC do in these assays?
Avidin fluor: 37; RGS7-Gao reg: 129; RGS4-Gao reg: 125; RGS8-Gao reg: 144*[activator]; RGS16-Gao HTS: 218; GSH bead fluor: 17; RGS4-Gao HTS: 125*; Biotin-avidin: 0; RGS8-Gao confirm: 104; RGS7-Gao confirm: 103; RGS16-Gao single: 107; RGS4-Gao single: 104; RGS19-Gao conf: 98

How did O=C(Cc1csc(N2CCOCC2)n1)N/N=C/c1ccc(O)c(O)c1O do in these assays?
Avidin fluor: 5; RGS7-Gao reg: inconclusive; RGS4-Gao reg: 66; RGS8-Gao reg: 57*; RGS16-Gao HTS: 49; GSH bead fluor: 12; RGS4-Gao HTS: 66*; Biotin-avidin: inactive; RGS8-Gao confirm: 72*; RGS7-Gao confirm: 68*; RGS16-Gao single: 70*; RGS4-Gao single: 79; RGS19-Gao conf: 37*

How did Cc1ccc(OCCn2nc3ccccc3n2)c(C)c1 do in these assays?
Avidin fluor: 154*; RGS7-Gao reg: 192*[activator]; RGS4-Gao reg: 121; RGS8-Gao reg: 96; RGS16-Gao HTS: 107; GSH bead fluor: 8; RGS4-Gao HTS: 121*; Biotin-avidin: 0; RGS8-Gao confirm: 101; RGS7-Gao confirm: 105; RGS16-Gao single: 106; RGS4-Gao single: 106; RGS19-Gao conf: 88

How did CCC(C)[C@H](NC(=O)Nc1ccccc1F)C(=O)O (stereo partly specified) do in these assays?
Avidin fluor: 8; RGS7-Gao reg: inconclusive; RGS4-Gao reg: 101; RGS8-Gao reg: 100; RGS16-Gao HTS: 98

What do the screens show for `OCCN(Cc1ccccc1)Cc1ccc(C(F)(F)F)cc1`?
Avidin fluor: 25; RGS7-Gao reg: 98; RGS4-Gao reg: 102; RGS8-Gao reg: 100; RGS16-Gao HTS: 102; GSH bead fluor: 25

Results for Cc1ccc(-n2c(C)cc(C(=O)COc3c(CO)cc(F)cc3CO)c2C)cc1C ?
Avidin fluor: 4; RGS7-Gao reg: 115; RGS4-Gao reg: 116; RGS8-Gao reg: 153*[activator]; RGS16-Gao HTS: 332; GSH bead fluor: 10; RGS4-Gao HTS: 116*; Biotin-avidin: 2; RGS8-Gao confirm: 105; RGS7-Gao confirm: 104; RGS16-Gao single: 104; RGS4-Gao single: 103; RGS19-Gao conf: 108

What do the screens show for `O=C(CSc1nc2ccccc2[nH]1)Nc1ccc(F)c(F)c1`?
GSH bead fluor: 44; Biotin-avidin: 0; RGS8-Gao confirm: 105; RGS7-Gao confirm: 98; RGS16-Gao single: 104; RGS4-Gao single: 105; RGS19-Gao conf: 95

What do the screens show for `Cc1onc(-c2ccccc2)c1C(=O)NC(=S)NNC(=O)c1cc(-c2ccc(F)cc2)n[nH]1`?
Avidin fluor: 8; RGS7-Gao reg: inconclusive; RGS4-Gao reg: 102; RGS8-Gao reg: 103; RGS16-Gao HTS: 103

How did CCOC(=O)c1c(C)nc(SCC(N)=O)c(C#N)c1-c1ccccc1 do in these assays?
Avidin fluor: 3; RGS7-Gao reg: 104; RGS4-Gao reg: 111; RGS8-Gao reg: 125; RGS16-Gao HTS: 182*[activator]; GSH bead fluor: 13; RGS4-Gao HTS: 111*; Biotin-avidin: 0; RGS8-Gao confirm: 115; RGS7-Gao confirm: 108; RGS16-Gao single: 114; RGS4-Gao single: 108; RGS19-Gao conf: 92
